Results on 29 compounds are retold here after the supplement of paper PMC8866396.

One assay relates to IL-6-GFP PC-9GR. The assay can be described thus: cell viability (CCK-8 OD) relative to DMSO control (fraction of control); higher = more viable cells. The following applies: compound concentration: 10 uM; treatment time: 48 h. Put shortly: (§1)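 PC-9 and PC-9GR lung cancer cells carrying a lentiviral construct that overexpresses IL-6-GFP were seeded in 96-well plates at 3000 cells/well. Every compound in a purchased 510-compound library was applied at a final 10 μM for 48 h, and a parallel set of plates was kept for GFP imaging. Cell viability was read by CCK-8 absorbance, taking each well's optical density as a ratio to the vehicle control well. Two independent replicates were run.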

The next assay concerns IL-6-GFP PC-9. Described as above. The following applies: compound concentration: 10 uM; treatment time: 48 h. The method, boiled down:
as §1

Structures are written as SMILES. ± gives the standard deviation of the averaged measurements.

Turning to `CNC(=O)c1cc(Oc2ccc(NC(=O)Nc3ccc(Cl)c(C(F)(F)F)c3)c(F)c2)ccn1` [Regorafenib (BAY 73-4506)], the cell viability came out at 0.833 ± 0.029 in the assay on IL-6-GFP PC-9GR and 0.476 ± 0.11 in the assay with IL-6-GFP PC-9.
For `CC(C)CC(NC(=O)C(Cc1ccccc1)NC(=O)c1cnccn1)B(O)O` (stereo not drawn) [Bortezomib (PS-341)], the cell viability amounted to 0.105 ± 0.11 in the assay on IL-6-GFP PC-9GR and 0.14 ± 0.057 with IL-6-GFP PC-9.
In the same order, the values of `CCCC(=O)OC1(C(=O)CO)CCC2C3CCC4=CC(=O)CCC4(C)C3C(O)CC21C` (stereo not drawn) [Hydrocortisone butyrate] are 0.857 ± 0.11 and 1.08 ± 0.073.
For `CCN1CCN(Cc2ccc(Nc3ncc(F)c(-c4cc(F)c5nc(C)n(C(C)C)c5c4)n3)nc2)CC1` [Abemaciclib], the cell viability is 0.668 ± 0.14 in the assay with IL-6-GFP PC-9GR and 0.746 ± 0.094 in the assay on IL-6-GFP PC-9.
On to `CCN1CCN(Cc2ccc(Nc3ncc(F)c(-c4cc(F)c5nc(C)n(C(C)C)c5c4)n3)nc2)CC1.CS(=O)(=O)O`, for which the cell viability was 0.42 ± 0.27 in the assay on IL-6-GFP PC-9GR and 0.415 ± 0.016 in the assay on IL-6-GFP PC-9.
The matching figures for `CC(C)c1nc(CN(C)C(=O)NC(CCN2CCOCC2)C(=O)NC(CCC(Cc2ccccc2)NC(=O)OCc2cncs2)Cc2ccccc2)cs1` (stereo not drawn) [Cobicistat (GS-9350)]: 0.989 ± 0.11 and 1.14 ± 0.22.
In the same order, the values of `NC(=O)NO` [Hydroxyurea] are 1.32 ± 0.077 and 0.839 ± 0.1.
In the same order, the values of `CC[N+](CC)(CC)CCOc1cccc(OCC[N+](CC)(CC)CC)c1OCC[N+](CC)(CC)CC.[I-].[I-].[I-]` [Gallamine Triethiodide] are 1.34 ± 0.31 and 1.202 ± 0.0034.
As for `CCC(=O)OCC(=O)C1(OC(=O)CC)C(C)CC2C3CCC4=CC(=O)C=CC4(C)C3(Cl)C(O)CC21C` (stereo not drawn) [Beclomethasone dipropionate], the results for the cell viability in the assay on IL-6-GFP PC-9GR and with IL-6-GFP PC-9 were 0.987 ± 0.24 and 0.797 ± 0.12, respectively.
On to `CONC(=O)Nc1ccc(-c2sc3c(c2CN(C)C)c(=O)n(-c2ccc(OC)nn2)c(=O)n3Cc2c(F)cccc2F)cc1` [Relugolix], for which the cell viability in the assay on IL-6-GFP PC-9GR turned out to be 1.41 ± 0.42; in the assay with IL-6-GFP PC-9, 1.01 ± 0.17.
The matching figures for `CN(C)CCN1C(=O)c2cccc3cc(N)cc(c23)C1=O` [Amonafide]: 0.534 ± 0.025 and 0.425 ± 0.076.
For `Cc1nc(Nc2ccc(F)cc2)nc(N2CCc3ccccc3C2C)c1C.Cl` (stereo not drawn) [Revaprazan Hydrochloride], the results for the cell viability in the assay on IL-6-GFP PC-9GR and in the assay with IL-6-GFP PC-9 were 1.63 ± 0.64 and 1.14 ± 0.043, respectively.
In the same order, the values of `CN1CCC(=C2c3ccccc3CCc3cccnc32)CC1.O=C(O)/C=C\C(=O)O.O=C(O)/C=C\C(=O)O` [Azatadine dimaleate] are 0.981 ± 0.12 and 0.513 ± 0.013.
The matching figures for `O=C(O)Cc1ccccc1Nc1c(Cl)cccc1Cl` [Diclofenac acid]: 1.07 ± 0.24 and 1.12 ± 0.17.
In the case of `CC1CC2C3CCC4=CC(=O)C=CC4(C)C3(F)C(O)CC2(C)C1(O)C(=O)COP(=O)([O-])[O-].[Na+].[Na+]` (stereo not drawn) [Dexamethasone Sodium Phosphate], the cell viability came out at 1.22 ± 0.16 in the assay with IL-6-GFP PC-9GR and 0.831 ± 0.039 in the assay on IL-6-GFP PC-9.
In the same order, the values of `C=CCC1/C=C(\C)CC(C)CC(OC)C2OC(O)(C(=O)C(=O)N3CCCCC3C(=O)OC(/C(C)=C/C3CCC(O)C(OC)C3)C(C)C(O)CC1=O)C(C)CC2OC` (stereo not drawn) [Tacrolimus (FK506)] are 1.14 ± 0.079 and 1.34 ± 0.11.
In the case of `CNC(=O)c1ccc(N2C(=S)N(c3ccc(C#N)c(C(F)(F)F)c3)C(=O)C2(C)C)cc1F` [Enzalutamide (MDV3100)], the figures for the cell viability in the assay with IL-6-GFP PC-9GR and with IL-6-GFP PC-9 were 1.04 ± 0.077 and 0.808 ± 0.099, respectively.
The matching figures for `OCC1OC(c2ccc(Cl)c(Cc3ccc(OC4CCOC4)cc3)c2)C(O)C(O)C1O` (stereo not drawn): 1.05 ± 0.13 and 0.905 ± 0.058.
In the same order, the values of `CC12CCC3c4ccc(O)cc4CC(CCCCCCCCCS(=O)CCCC(F)(F)C(F)(F)F)C3C1CCC2O` (stereo not drawn) [Fulvestrant] are 1.14 ± 0.072 and 1.024 ± 0.0045.
In the same order, the values of `CC(C)c1nc(N(C)S(C)(=O)=O)nc(-c2ccc(F)cc2)c1/C=C/C(O)CC(O)CC(=O)O` (stereo not drawn) [Rosuvastatin] are 1.56 ± 0.24 and 1.12 ± 0.1.
As for `Cc1nc(NC(=O)N2CCCC2C(N)=O)sc1-c1ccnc(C(C)(C)C(F)(F)F)c1` (stereo not drawn) [Alpelisib (BYL719)], the cell viability with IL-6-GFP PC-9GR is 0.983 ± 0.067; with IL-6-GFP PC-9, 0.934 ± 0.11.
In the same order, the values of `CN(C)C(=O)c1cc2cnc(Nc3ccc(N4CCNCC4)cn3)nc2n1C1CCCC1` [Ribociclib (LEE011)] are 1.29 ± 0.4 and 1.01 ± 0.029.
In the same order, the values of `O=C(Nc1ccc(O)cc1)c1ccccc1O` [Osalmid] are 1.3 ± 0.45 and 1.25 ± 0.1.
In the same order, the values of `CCOC(=O)OC1(C(=O)OCCl)CCC2C3CCC4=CC(=O)C=CC4(C)C3C(O)CC21C` (stereo not drawn) [Loteprednol etabonate] are 1.21 ± 0.051 and 0.944 ± 0.063.
For the compound `Nc1nc(Cl)nc2c1ncn2C1CC(O)C(CO)O1` (stereo not drawn) [Cladribine], the cell viability amounted to 0.941 ± 0.059 in the assay with IL-6-GFP PC-9GR and 0.762 ± 0.076 in the assay with IL-6-GFP PC-9.
The matching figures for `COc1cccc2c1C(=O)c1c(O)c3c(c(O)c1C2=O)CC(O)(C(=O)CO)CC3OC1CC(N)C(O)C(C)O1.Cl` (stereo not drawn) [Epirubicin HCl]: 0.141 ± 0.14 and 0.1407 ± 0.00071.
The matching figures for `CCC1(O)C(=O)OCc2c1cc1n(c2=O)Cc2cc3cc(O)ccc3nc2-1` [(S)-10-Hydroxycamptothecin]: 0.466 ± 0.076 and 0.433 ± 0.032.
Turning to `CC(C)OC(=O)CCC/C=C\CC1C(O)CC(O)C1CCC(O)CCc1ccccc1` (stereo not drawn) [Latanoprost], the cell viability was 0.776 ± 0.15 in the assay on IL-6-GFP PC-9GR and 1 ± 0.26 in the assay with IL-6-GFP PC-9.
In the same order, the values of `CCN(CC)CCNC(=O)c1c(C)[nH]c(/C=C2\C(=O)Nc3ccc(F)cc32)c1C` [Sunitinib] are 0.573 ± 0.2 and 0.911 ± 0.27.
